Eight molecules from PubChem BioAssay (NCI) can be followed below.

Molecules are shown by their SMILES. This is part of a sample that, as a whole, favours compounds with a hit. Of some 83,000 tested, about 20% had one in any assay.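 Results are percent growth after 48 hours of single-concentration exposure. 100 means growth as in untreated cells, lower positive values show inhibition; negative values down to -100 show cell death.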 A number with no mark means an inactive call. The source made the active and inactive calls. How the source made its calls: active means growth percent below 10; inactive means the rest.

Test systems include SR leukemia; RPMI-8226 leukemia; OVCAR-8 ovarian; OVCAR-5 ovarian; OVCAR-4 ovarian; SK-OV-3 ovarian; IGROV1 ovarian; OVCAR-3 ovarian; HS 578T breast; NCI/ADR-RES ovarian; T-47D breast; BT-549 breast; MDA-MB-435 melanoma; SW-620 colon; MCF7 breast; HCT-116 colon; HCC-2998 colon; KM12 colon; MDA-MB-468 breast.
Common to all, as to assay: NCI-60 one-dose screen, 48 h (100 = growth as untreated, 0 = no growth, -100 = all killed)
Conditions in all cases: 10 µM unless noted

For `Cc1ccc2c(c1)nc(-c1ccccc1)n2CC(=O)N=Nc1c(O)[nH]c2ccc(Br)cc12`, the growth with SR leukemia was 0.421% (active); with RPMI-8226 leukemia it was -1.7% (active); with OVCAR-8 ovarian, -67.2% (active); with OVCAR-5 ovarian, -20.2% (active); in the assay with OVCAR-4 ovarian it was -49.3% (active); with SK-OV-3 ovarian it was -32% (active). Besides, the growth is -78% (active) in the assay with IGROV1 ovarian; -75.2% (active) with OVCAR-3 ovarian; -5.01% (active) in the assay with HS 578T breast; -69.6% (active) in the assay on NCI/ADR-RES ovarian; -46% (active) in the assay on T-47D breast; -72.1% (active) in the assay on BT-549 breast. Also, the growth with MDA-MB-435 melanoma is -33.4% (active); with SW-620 colon it was 2.54% (active); in the assay on MCF7 breast it was -69.7% (active); in the assay on HCT-116 colon, -91.7% (active); with HCC-2998 colon it was -72% (active); with KM12 colon, -46% (active). Moreover, the growth with MDA-MB-468 breast is -78.4% (active).

For the molecule `COc1ccc(Cc2nn(CC(=O)N/N=C/c3ccc(F)cc3)c(=O)c3c(C)noc23)cc1`, the growth with SR leukemia was 53.2%; in the assay on RPMI-8226 leukemia, 64.7%; in the assay on OVCAR-8 ovarian it was 38.6%; in the assay with OVCAR-5 ovarian it was 55%; in the assay on OVCAR-4 ovarian, -35.8% (active); with SK-OV-3 ovarian, -72.1% (active). Besides, the growth in the assay on IGROV1 ovarian was 39.7%; in the assay with OVCAR-3 ovarian, 47%; with HS 578T breast, 23.1%; in the assay on NCI/ADR-RES ovarian it was 38.4%; with T-47D breast, -14.1% (active); in the assay on BT-549 breast, 43.2%. Further, the growth in the assay on MDA-MB-435 melanoma is 48.1%; in the assay with SW-620 colon it was 61.4%; in the assay on MCF7 breast, 56.5%; in the assay on HCT-116 colon, 5.98% (active); with HCC-2998 colon, 39.3%; in the assay on KM12 colon, 73.1%. Also, the growth in the assay on MDA-MB-468 breast was 63.2%.

As for `CC(/C=C1\SC(=S)N(CCCC(=O)NC(CC(C)C)C(=O)O)C1=O)=C\c1ccccc1` (configuration not stated), the growth in the assay on SR leukemia was 101%; in the assay with RPMI-8226 leukemia it was 77.6%; with OVCAR-8 ovarian it was 87.5%; with OVCAR-5 ovarian it was 111%; with OVCAR-4 ovarian, 99.8%; with SK-OV-3 ovarian, 106%. Also, the growth in the assay on IGROV1 ovarian was 109%; in the assay with OVCAR-3 ovarian it was 91.3%; in the assay with HS 578T breast it was 97.5%; in the assay with NCI/ADR-RES ovarian it was 94.1%; in the assay on T-47D breast it was 89.7%; in the assay with BT-549 breast it was 78%. Besides, the growth in the assay on MDA-MB-435 melanoma was 94.8%; in the assay with SW-620 colon it was 112%; in the assay on MCF7 breast, 82.1%; in the assay on HCT-116 colon it was 71%; with HCC-2998 colon it was 108%; in the assay with KM12 colon, 57.9%. Besides, in the assay with MDA-MB-468 breast, the growth is 86.7%.

As for `CC1(C)CC[C@]2(C(=O)Nc3ccc(F)cc3)CC[C@]3(C)C(=CCC4[C@@]5(C)C[C@@H](O)[C@H](O)[C@@](C)(CO)C5CC[C@]43C)C2C1` (some centres not stated), the growth in the assay on SR leukemia is 1.68% (active); in the assay with RPMI-8226 leukemia, 0.573% (active); in the assay with OVCAR-8 ovarian, 48.1%; with OVCAR-5 ovarian, 32.6%; with OVCAR-4 ovarian, 49.4%; with SK-OV-3 ovarian it was 24.8%. Moreover, the growth in the assay with IGROV1 ovarian is 63.5%; with OVCAR-3 ovarian it was 58%; in the assay on HS 578T breast, 45.5%; with NCI/ADR-RES ovarian it was 43%; in the assay with T-47D breast, 15.5%; in the assay with BT-549 breast, 33.2%. For the same molecule, the growth was 39.9% in the assay on MDA-MB-435 melanoma; 59.4% in the assay on SW-620 colon; 7.64% (active) in the assay on MCF7 breast; 17.2% in the assay with HCT-116 colon; 36% with HCC-2998 colon; 30.1% with KM12 colon. Besides, in the assay with MDA-MB-468 breast, the growth was 7.26% (active).

For `COc1ccc(C(=O)/C=C/c2ccc(OCc3ccc(F)cc3)c(OC)c2)cc1OC`, the growth is 7.52% (active) in the assay with SR leukemia; 1.35% (active) with RPMI-8226 leukemia; -7.27% (active) with OVCAR-8 ovarian; 1.16% (active) in the assay on OVCAR-5 ovarian; 17.3% in the assay on OVCAR-4 ovarian; 40.2% in the assay with SK-OV-3 ovarian. In addition, the growth with IGROV1 ovarian is 17.5%; in the assay with OVCAR-3 ovarian, 18.2%; with HS 578T breast, 84.7%; with NCI/ADR-RES ovarian, 11%; in the assay on T-47D breast it was 26.8%; with BT-549 breast, -1.79% (active). For the same molecule, the growth was 7.77% (active) with MDA-MB-435 melanoma; 7.65% (active) in the assay on SW-620 colon; 7.56% (active) in the assay on MCF7 breast; 8.63% (active) in the assay with HCT-116 colon; 16.8% in the assay on HCC-2998 colon; 14% with KM12 colon. Moreover, in the assay with MDA-MB-468 breast, the growth is 8.91% (active).

For `Cc1ccc(-c2nc(Nc3ccccc3S(N)(=O)=O)c3ccccc3n2)cc1`, the growth is 46.7% with SR leukemia; 59.7% in the assay with RPMI-8226 leukemia; 55.6% with OVCAR-8 ovarian; 85.3% in the assay with OVCAR-5 ovarian; 74.2% in the assay on OVCAR-4 ovarian; 91.4% in the assay with SK-OV-3 ovarian. Besides, the growth in the assay on IGROV1 ovarian is 82.3%; with OVCAR-3 ovarian, 97.1%; with HS 578T breast, 76.8%; with NCI/ADR-RES ovarian, 55.7%; in the assay on T-47D breast, 90.8%; with BT-549 breast it was 115%. In addition, the growth in the assay with MDA-MB-435 melanoma was 85.4%; in the assay with SW-620 colon, 85.8%; with MCF7 breast it was 81.6%; with HCT-116 colon, 40%; in the assay with HCC-2998 colon, 104%; with KM12 colon it was 65.3%. Besides, the growth in the assay on MDA-MB-468 breast was 98.4%.

For the molecule `CCN(CC)c1ccc(/C=N/Nc2nc(-c3ccc(C)cc3)cs2)c(O)c1`, the growth is 92.9% in the assay on SR leukemia; 74.3% in the assay with RPMI-8226 leukemia; 86.8% in the assay on OVCAR-8 ovarian; 93.2% in the assay with OVCAR-5 ovarian; 89.7% with OVCAR-4 ovarian; 108% in the assay on SK-OV-3 ovarian. Further, the growth in the assay with IGROV1 ovarian was 96.3%; in the assay on OVCAR-3 ovarian it was 92.1%; with HS 578T breast, 108%; in the assay on NCI/ADR-RES ovarian it was 92.5%; with T-47D breast it was 68.7%; in the assay with BT-549 breast, 71.9%. In addition, the growth in the assay with MDA-MB-435 melanoma was 96.7%; in the assay with SW-620 colon it was 99.1%; in the assay with MCF7 breast it was 67.8%; in the assay on HCT-116 colon, 72.9%; in the assay with HCC-2998 colon, 106%; with KM12 colon, 94.6%. Also, in the assay with MDA-MB-468 breast, the growth is 66.7%.

Take `COc1cc2oc(-c3cccc(C(=O)Nc4ccc(Cl)cc4)c3)cc(=O)c2c(OCCNC(=O)[C@H](CO)NC(=O)OC(C)(C)C)c1OC`: the growth in the assay with SR leukemia is 2.89% (active); in the assay on RPMI-8226 leukemia, -39.9% (active); in the assay on OVCAR-8 ovarian, 18.3%; in the assay on OVCAR-5 ovarian it was 32%; in the assay on OVCAR-4 ovarian it was 36.4%; in the assay on SK-OV-3 ovarian, 93.3%. The growth was 25.3% in the assay on IGROV1 ovarian; 17.2% in the assay on OVCAR-3 ovarian; 26.5% in the assay with HS 578T breast; 64.8% in the assay on NCI/ADR-RES ovarian; 29% in the assay with T-47D breast; -52.3% (active) in the assay with BT-549 breast. The growth with MDA-MB-435 melanoma is 3.55% (active); with SW-620 colon it was 33.7%; in the assay on MCF7 breast it was 6.34% (active); in the assay with HCT-116 colon, 7.19% (active); in the assay on HCC-2998 colon, -7.27% (active); in the assay with KM12 colon, 17.3%. For the same molecule, in the assay with MDA-MB-468 breast, the growth is -4.81% (active).
